31 molecules from article PMC9911399, “Two distinct binding modes provide the RNA-binding protein RbFox with extraordinary sequence specificity” can be followed below.

Sequences and labels used below:
T1: RBFOX1 RRM RbFoxmut (Fox-RRM*) (Homo sapiens, UniProt Q9NWB1 109-208, R118D;E147R;N151S;E152T)
T1 sequence: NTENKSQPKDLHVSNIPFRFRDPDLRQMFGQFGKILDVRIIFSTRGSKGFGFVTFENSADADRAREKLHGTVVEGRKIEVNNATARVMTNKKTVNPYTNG

B1: GGCCUAA (DNA:RNA)
RNA: GGGAGACCGGAAUUCAGAUUGUCCGGCCUAAUUAAAUCCCGUCGUAGCCACCA
DNA 1: CAATCTGAATTCCGGTCTCCC
DNA 2: TGGTGGCTACGACGGGATT
B2: GUUCGUA (DNA:RNA)
RNA: B1 RNA with G26U, C27U, U29G, A30U
DNA 1: CAATCTGAATTCCGGTCTCCC
DNA 2: TGGTGGCTACGACGGGATT
B3: UUCUUCA (DNA:RNA)
RNA: B1 RNA with G25U, G26U, C28U, A30C
DNA 1: CAATCTGAATTCCGGTCTCCC
DNA 2: TGGTGGCTACGACGGGATT
B4: UGCGUAU (DNA:RNA)
RNA: B1 RNA with G25U, C28G, A31U
DNA 1: CAATCTGAATTCCGGTCTCCC
DNA 2: TGGTGGCTACGACGGGATT
B5: AUAGGAG (DNA:RNA)
RNA: B1 RNA with G25A, G26U, C27A, C28G, U29G, A31G
DNA 1: CAATCTGAATTCCGGTCTCCC
DNA 2: TGGTGGCTACGACGGGATT
B6: CAGGGCG (DNA:RNA)
RNA: GGGAGACCGGAAUUCAGAUUGUCCCAGGGCGUUAAAUCCCGUCGUAGCCACCA
DNA 1: CAATCTGAATTCCGGTCTCCC
DNA 2: TGGTGGCTACGACGGGATT
B7: GAUCCAA (DNA:RNA)
RNA: B1 RNA with G26A, C27U, U29C
DNA 1: CAATCTGAATTCCGGTCTCCC
DNA 2: TGGTGGCTACGACGGGATT
B8: AGCUUUC (DNA:RNA)
RNA: B1 RNA with G25A, C28U, A30U, A31C
DNA 1: CAATCTGAATTCCGGTCTCCC
DNA 2: TGGTGGCTACGACGGGATT
B9: CGAUGCG (DNA:RNA)
RNA: B6 RNA with A26G, G27A, G28U
DNA 1: CAATCTGAATTCCGGTCTCCC
DNA 2: TGGTGGCTACGACGGGATT
B10: GAAUCCC (DNA:RNA)
RNA: B6 RNA with C25G, G27A, G28U, G29C, G31C
DNA 1: CAATCTGAATTCCGGTCTCCC
DNA 2: TGGTGGCTACGACGGGATT
B11: GAAUGCG (DNA:RNA)
RNA: B6 RNA with C25G, G27A, G28U
DNA 1: CAATCTGAATTCCGGTCTCCC
DNA 2: TGGTGGCTACGACGGGATT
B12: GAAUGCC (DNA:RNA)
RNA: B6 RNA with C25G, G27A, G28U, G31C
DNA 1: CAATCTGAATTCCGGTCTCCC
DNA 2: TGGTGGCTACGACGGGATT
B13: GGAUGCC (DNA:RNA)
RNA: B6 RNA with C25G, A26G, G27A, G28U, G31C
DNA 1: CAATCTGAATTCCGGTCTCCC
DNA 2: TGGTGGCTACGACGGGATT
B14: CGAUGCC (DNA:RNA)
RNA: B6 RNA with A26G, G27A, G28U, G31C
DNA 1: CAATCTGAATTCCGGTCTCCC
DNA 2: TGGTGGCTACGACGGGATT
B15: CUUCGUG (DNA:RNA)
RNA: B6 RNA with A26U, G27U, G28C, C30U
DNA 1: CAATCTGAATTCCGGTCTCCC
DNA 2: TGGTGGCTACGACGGGATT
B16: CACUUAC (DNA:RNA)
RNA: B1 RNA with G25C, G26A, C28U, A31C
DNA 1: CAATCTGAATTCCGGTCTCCC
DNA 2: TGGTGGCTACGACGGGATT
B17: GAUGAUU (DNA:RNA)
RNA: B6 RNA with C25G, G27U, G29A, C30U, G31U
DNA 1: CAATCTGAATTCCGGTCTCCC
DNA 2: TGGTGGCTACGACGGGATT
B18: GUAAUGA (DNA:RNA)
RNA: B1 RNA with G26U, C27A, C28A, A30G
DNA 1: CAATCTGAATTCCGGTCTCCC
DNA 2: TGGTGGCTACGACGGGATT
B19: GGAAUGA (DNA:RNA)
RNA: B1 RNA with C27A, C28A, A30G
DNA 1: CAATCTGAATTCCGGTCTCCC
DNA 2: TGGTGGCTACGACGGGATT
B20: GAAUUUU (DNA:RNA)
RNA: B1 RNA with G26A, C27A, C28U, A30U, A31U
DNA 1: CAATCTGAATTCCGGTCTCCC
DNA 2: TGGTGGCTACGACGGGATT
B21: GACCGAA (DNA:RNA)
RNA: B1 RNA with G26A, U29G
DNA 1: CAATCTGAATTCCGGTCTCCC
DNA 2: TGGTGGCTACGACGGGATT
B22: GAAUUGA (DNA:RNA)
RNA: B1 RNA with G26A, C27A, C28U, A30G
DNA 1: CAATCTGAATTCCGGTCTCCC
DNA 2: TGGTGGCTACGACGGGATT
B23: GAAAUGA (DNA:RNA)
RNA: B1 RNA with G26A, C27A, C28A, A30G
DNA 1: CAATCTGAATTCCGGTCTCCC
DNA 2: TGGTGGCTACGACGGGATT
B24: CGAAUGA (DNA:RNA)
RNA: B1 RNA with G25C, C27A, C28A, A30G
DNA 1: CAATCTGAATTCCGGTCTCCC
DNA 2: TGGTGGCTACGACGGGATT
B25: GUCCGAA (DNA:RNA)
RNA: B1 RNA with G26U, U29G
DNA 1: CAATCTGAATTCCGGTCTCCC
DNA 2: TGGTGGCTACGACGGGATT
B26: GAAUGAA (DNA:RNA)
RNA: B1 RNA with G26A, C27A, C28U, U29G
DNA 1: CAATCTGAATTCCGGTCTCCC
DNA 2: TGGTGGCTACGACGGGATT
B27: GAAUGAU (DNA:RNA)
RNA: B6 RNA with C25G, G27A, G28U, C30A, G31U
DNA 1: CAATCTGAATTCCGGTCTCCC
DNA 2: TGGTGGCTACGACGGGATT
B28: CGUUAAA (DNA:RNA)
RNA: B1 RNA with G25C, C27U, C28U, U29A
DNA 1: CAATCTGAATTCCGGTCTCCC
DNA 2: TGGTGGCTACGACGGGATT
B29: GACUAAG (DNA:RNA)
RNA: B1 RNA with G26A, C28U, U29A, A31G
DNA 1: CAATCTGAATTCCGGTCTCCC
DNA 2: TGGTGGCTACGACGGGATT
B30: CAUAAUU (DNA:RNA)
RNA: B6 RNA with G27U, G28A, G29A, C30U, G31U
DNA 1: CAATCTGAATTCCGGTCTCCC
DNA 2: TGGTGGCTACGACGGGATT
B31: AUCUAGU (DNA:RNA)
RNA: B1 RNA with G25A, G26U, C28U, U29A, A30G, A31U
DNA 1: CAATCTGAATTCCGGTCTCCC
DNA 2: TGGTGGCTACGACGGGATT

Substitutions are numbered along the chain they refer to; changes in the protein carry UniProt numbers. Whole data set: some 16,000 sequences, median “ka relative to ugcaugu” near 0.096, cut for the highest 2% near 0.35. This is one part of a sample in which the highest values are shown more often than they occur.

The target in the experiment is T1, RBFOX1 RRM RbFoxmut (Fox-RRM*). As to the kind of experiment: EMSA; HiTS-Eq, 1 nM pool, 10 min; buffer printed only for the single-RNA assays: 10 mM Tris pH 7.5, 150 mM NaCl, 3.4 mM EDTA, 0.001% NP-40, 30 C. As to conditions: tags: His6 N-terminal (pET28a); label: 5' 32P. An outline of the steps: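 Purified wild-type or mutant RbFox RRM at increasing concentrations was equilibrated with 1 nM of 5′-radiolabelled RNA carrying 7 randomized nucleotides for 10 min in 50 µL. Unbound RNA was separated by 8% native PAGE and sequenced. Relative association constants came from read-count changes of each RNA species compared with the control reaction, normalised to the cognate motif.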
Background: Mobility shift assays separate free from complexed probe on a gel.
Turning to B1, the binding signal was 0.0594 KA relative to UGCAUGU. Take B2: the binding signal is 0.155 KA relative to UGCAUGU. On to B3, for which the binding signal is 0.111 KA relative to UGCAUGU. For B4, the binding signal is 0.143 KA relative to UGCAUGU. For B5, the binding signal was 0.097 KA relative to UGCAUGU. As for B6, the figure is 0.123 KA relative to UGCAUGU.

As for B7, the binding signal was 0.0776 KA relative to UGCAUGU. Turning to B8, the binding signal was 0.0646 KA relative to UGCAUGU.

B9: the binding signal is 0.113 KA relative to UGCAUGU. As to B10, the binding signal was 0.0694 KA relative to UGCAUGU. For the molecule B11, the binding signal was 0.763 KA relative to UGCAUGU. Then B12, with 0.356 KA relative to UGCAUGU.

Take B13: the binding signal is 0.168 KA relative to UGCAUGU.

Consider B14, for which the binding signal was 0.206 KA relative to UGCAUGU. Take B15: the binding signal is 0.135 KA relative to UGCAUGU. For B16, the binding signal is 0.1 KA relative to UGCAUGU. As for B17, the binding signal was 0.084 KA relative to UGCAUGU. As to B18, the binding signal is 0.121 KA relative to UGCAUGU. Regarding B19, the binding signal is 0.772 KA relative to UGCAUGU.

On to B20, for which the binding signal is 0.1 KA relative to UGCAUGU.

Take B21: the binding signal is 0.0991 KA relative to UGCAUGU. B22: the binding signal was 0.129 KA relative to UGCAUGU. As for B23, the binding signal is 0.0974 KA relative to UGCAUGU.

Take B24: the binding signal was 1.04 KA relative to UGCAUGU.

In the case of B25, the binding signal is 0.0703 KA relative to UGCAUGU. Turning to B26, the binding signal was 0.873 KA relative to UGCAUGU. With B27, the binding signal was 0.641 KA relative to UGCAUGU. Take B28: the binding signal is 0.107 KA relative to UGCAUGU.

On to B29, for which the binding signal is 0.101 KA relative to UGCAUGU. As to B30, the binding signal is 0.0899 KA relative to UGCAUGU. With B31, the binding signal was 0.14 KA relative to UGCAUGU.
